The list is a sample of the results.
aSyn UTR act – Activators via SNCA 5'UTR binding, MLPCN. actives 7.1% (n = 300,000). alpha-synuclein 5'UTR reporter, activators screen. activity score, % (tested at 7.5 µM), hits read low. AID 1814; in the data active = activity score below about -60%
* hit, by the source's call.

`Cc1ccc(CNC(=O)c2ccc([N+](=O)[O-])o2)cc1` gave aSyn UTR act -70.1*.
COc1cc(-c2nc3ccccc3s2)ccc1O was read as aSyn UTR act -221.7*.
For CC(C)(C)NCC(=O)N/N=C/c1ccc(OCc2ccccc2)cc1 the results were aSyn UTR act -72.4*.
`Cc1cc(NC(=O)c2ccco2)no1` gave aSyn UTR act -61.8*.
`C(=N\Nc1nc(-c2ccccc2)cs1)/c1ccncc1` gave aSyn UTR act -229.6*.
Cc1ccsc1C(=O)NN=C1CCCCCC1 was read as aSyn UTR act -127.5*.
`C=CCn1c(=S)[nH]c2cc(-c3ccccc3)sc2c1=O` gave aSyn UTR act -76.9*.
O=C(Nc1ccc(Cl)c(Cl)c1)c1cccnc1 was read as aSyn UTR act -102.3*.
Screening CC(=O)Nc1ccc(Nc2nc(C)c([N+](=O)[O-])c(Nc3ccccc3)n2)cc1 returned aSyn UTR act 58.1.
`CC(=O)Nc1ccc(/C=N/Nc2nncc3ccccc23)cc1` gave aSyn UTR act -126.2*.
`COc1ccc(COc2ccc3ccc(=O)oc3c2)cc1` gave aSyn UTR act -232.3*.
`CN1CCN(/C=N/c2sc3c(c2C#N)CCCCC3)CC1` gave aSyn UTR act -147.3*.
Screening CCOc1ccc2nc(SCc3ccc(F)cc3)sc2c1 returned aSyn UTR act -67.7*.
`Cc1cc(NC(=O)c2ccc([N+](=O)[O-])cc2Cl)no1` gave aSyn UTR act -129.5*.
Screening Cc1cc(C(=O)N/N=C/c2cccc([N+](=O)[O-])c2)c(C)n1-c1ccccc1 returned aSyn UTR act -142.2*.
Cc1[nH]n(-c2ccc(Cl)cc2)c(=O)c1N=Nc1cccnc1 was read as aSyn UTR act -92.6*.
Screening O=C(Nc1ccc2oc(-c3ccccc3F)nc2c1)c1ccc([N+](=O)[O-])o1 returned aSyn UTR act -142.3*.
For C=CCn1c(SCc2ccc(OC)cc2)nnc1-c1cccnc1 the results were aSyn UTR act -117.4*.
`CC1(C)CC(NC(=O)c2cc(COc3cccc(C(F)(F)F)c3)on2)CCO1` (stereo not drawn) gave aSyn UTR act -93.3*.
For CCN(CC)c1ccc(/C=N/NC(=O)Nc2nonc2N)cc1 the results were aSyn UTR act -77.7*.
Screening COc1ccc(C(=O)NC(=S)Nc2cc(C)ccn2)cc1[N+](=O)[O-] returned aSyn UTR act -67.5*.
O=C(CSc1nc2ccc(Cl)cc2[nH]1)c1cccs1 was read as aSyn UTR act -112.9*.
For Cc1cc([N+](=O)[O-])ccc1-c1ccc(C2Nc3ccccc3C(=O)N2O)o1 (stereo not drawn) the results were aSyn UTR act 82.6.
COc1ccc(-c2noc(-c3cccs3)n2)cc1OC was read as aSyn UTR act -174.0*.
Screening O=c1c2ccccc2nc2ccc(NCc3cccs3)nn12 returned aSyn UTR act -163.9*.
Screening O=C(/C=C/c1cccc(O)c1)c1ccc(N2CCOCC2)cc1 returned aSyn UTR act -181.9*.
Screening COc1ccc(C(=O)NC(=S)NC(C)(C)C)cc1Br returned aSyn UTR act -157.7*.
For CCN(CC)c1ccc(NC(=O)c2cc(Cl)ccc2OC)cc1 the results were aSyn UTR act -62.9*.
c1ccc2c(c1)[nH]c1c3ccccc3sc21 was read as aSyn UTR act -138.2*.
For COC(=O)c1ccc(C2OCC(C)(C)CO2)cc1 the results were aSyn UTR act -135.4*.
Screening Oc1ccc(C2C(c3ccccc3)=NN=C(c3ccc(Cl)cc3)N2O)c(O)c1 (stereo not drawn) returned aSyn UTR act -72.4*.
For COCC(=O)Nc1ccc(OCc2ccccc2)cc1 the results were aSyn UTR act -78.6*.
`Cc1ccc(/C=N\NC(=O)c2csnn2)cc1` gave aSyn UTR act -69.3*.
For COc1ccc(-c2csc(NC(=O)C3=COCCO3)n2)c(OC)c1 the results were aSyn UTR act -86.3*.
O=C(Nc1ccc2oc(-c3ccccc3)nc2c1)c1ccccc1F was read as aSyn UTR act -257.3*.
For O=C(Nc1ccccc1Br)c1ccc(OC(=S)N2CCOCC2)cc1 the results were aSyn UTR act -192.3*.
Screening Cc1cc(Br)ccc1OCc1nc(-c2cccnc2)no1 returned aSyn UTR act -113.6*.
`Cc1ccc(NC(=O)c2ccc3nsnc3c2)c(C)c1` gave aSyn UTR act -102.0*.
Screening O=C(Nc1ccc(CN2CCOCC2)cc1)c1cc2ccccc2o1 returned aSyn UTR act -71.4*.
Screening Cn1c(SCc2ccccc2Cl)nc2ccccc21 returned aSyn UTR act -190.0*.
`COc1ccc(NC(=O)COc2ccc(C)cc2)c([N+](=O)[O-])c1` gave aSyn UTR act -142.7*.
CN(C)C(=S)Nc1ccc(N2CCOCC2)cc1 was read as aSyn UTR act -67.8*.
Screening COc1cc(/C=C/c2nc3ccccc3s2)cc(OC)c1O returned aSyn UTR act -69.1*.
For COc1ccc(OC)c(NC(=O)c2cc3sccc3n2C)c1 the results were aSyn UTR act -93.3*.
For COc1ccc(NC(=O)Nc2nnc(-c3ccccc3F)s2)cc1 the results were aSyn UTR act -134.3*.
Screening CCc1ccc(NC(=O)N2CCC(c3ccccc3)C2)cc1 (stereo not drawn) returned aSyn UTR act -171.7*.
Cc1cc(=O)oc2cc(NC(=O)c3cccc(F)c3)ccc12 was read as aSyn UTR act -151.9*.
`C=CCn1c(C)cc(C(=O)COC(=O)[C@@H](NC(=O)c2ccccc2Cl)C(C)C)c1C` gave aSyn UTR act -69.7*.
Screening CCOc1ccc(NC(=O)NC(=O)N(C)S(=O)(=O)c2ccc(C)cc2)cc1 returned aSyn UTR act -81.6*.
`C/C(=N\NC(=O)C1CCCN(S(=O)(=O)c2ccccc2)C1)c1ccccn1` (stereo not drawn) gave aSyn UTR act 66.7.
For CCc1ccc(N2CSC3=C(C#N)C(c4cccs4)CC(=O)N3C2)cc1 (stereo not drawn) the results were aSyn UTR act -94.2*.
For O=C(CSc1ccc(Br)cc1)N1CCOCC1 the results were aSyn UTR act -65.0*.
CC1N/C(=C\C(=O)c2ccccc2)N(O)C1(C)C (stereo not drawn) was read as aSyn UTR act -124.0*.
Screening Cc1cccc(NC(=O)Cn2nnc3ccccc32)c1 returned aSyn UTR act -103.7*.
`Cc1[nH]n(-c2ccccc2)c(=O)c1N=Nc1ccc(F)cc1` gave aSyn UTR act -80.6*.
For Cc1ccc(NC(=O)C2CCCN(c3ncccn3)C2)cc1F (stereo not drawn) the results were aSyn UTR act -268.8*.
For COc1ccc(-c2[nH]ncc2CN2CCC(O)(c3ccc(Cl)cc3)CC2)cc1 the results were aSyn UTR act 87.4.
`CCOC(=O)Cc1cc(-c2ccc(O)cc2)nc2ccc3ccccc3c12` gave aSyn UTR act -80.4*.
Screening C/C(=N\Nc1cccc2cccnc12)c1ccc(C)cc1 returned aSyn UTR act -170.2*.
CC(C)c1nc2sc3ccccc3c(=O)c2c(=O)n1Cc1ccccc1 was read as aSyn UTR act 54.2.
`Cc1c(/C=C/C(=O)c2ccccc2)cnn1C` gave aSyn UTR act -122.7*.
For O=C(CCc1ccncc1)NC1CCCc2c1cnn2-c1cc(F)cc(F)c1 (stereo not drawn) the results were aSyn UTR act 78.7.
`Cc1ccc(C2=NNC(C(O)C(O)C(O)C(C)O)S2)cc1` (stereo not drawn) gave aSyn UTR act -87.1*.
`O=C(Nc1ccccc1)N(C1=NCCCCS1)c1cccc2ccccc12` gave aSyn UTR act -84.8*.
Cc1cc(N/N=C/c2cccc(Br)c2)nc2ccccc12 was read as aSyn UTR act -241.1*.
`CC(=O)Oc1ccc(/C=N/NC(=S)Nc2ccccc2)cc1` gave aSyn UTR act -149.4*.
COc1cccc(C(=O)Nc2cnn(C(C)C)c2)c1 was read as aSyn UTR act -113.7*.
For O=C(Nc1nccs1)c1ccc(-c2cccc([N+](=O)[O-])c2)o1 the results were aSyn UTR act -174.8*.
